From PubChem BioAssay (Tox21)
Several values for one entry are separate records, joined by “and”; a condition that tells them apart may be missing. Equal entries are not always repeated. Records with an inconclusive call do not appear. Activity calls are given as the source filed them. Unless noted, calls follow the shape of the dose curve; as a rule, active = well fitted curve in the direction sought with a large enough effect in the repeat runs; inconclusive = weak or mixed curves; inactive = no such curve, though single readings can be large; an effect the other way counts as inactive or inconclusive.

How the values were obtained:
[1] = qHTS assay to identify small molecule antagonists of the estrogen receptor alpha (ER-alpha) signaling pathway using the BG1 cell line in the presence of 0.1 nM 17-beta-estradiol - cell viability counter screen (AID 1259241); also: nearly all actives have a fitted effect of over 40% in size; also: potency is read from the fitted curve at half-maximal effect
Outline: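 CellTiter-Fluor read (30 min, 37C) on ER-alpha/ERE-luc VM7Luc4E2 cells; 22 hr compound treatment; agonist 0.1 nM E2 final; same-well multiplex.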

[2] = qHTS assay to identify small molecule antagonists of the androgen receptor (AR) signaling pathway using the MDA cell line in the presence of 0.5 nM R1881 - cell viability counter screen (AID 1259242); also: nearly all actives have a fitted effect of over 45% in size; also: potency is read from the fitted curve at half-maximal effect
Outline: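 qHTS format. MDA-kb2 (MMTV-luc, AR/GR responsive) + cpd + 0.5 nM R1881 final, 16 hr 37C/0% CO2 → CellTiter-Fluor 30 min → fluorescence intensity.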

[3] = target: Androgen receptor (Homo sapiens) (UniProt P10275); test: qHTS assay to identify small molecule antagonists of the androgen receptor (AR) signaling pathway using the MDA cell line in the presence of 0.5 nM R1881 (AID 1259243); also: nearly all actives have a fitted effect of over 50% in size; also: potency is read from the fitted curve at half-maximal effect
Outline: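 Antagonist mode quantitative HTS in MDA-kb2 MMTV-luciferase cells, agonist R1881 at 0.5 nM final, 16 hr exposure at 37C and 0% CO2, luminescent detection.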

[4] = target: Estrogen receptor (Homo sapiens) (UniProt P03372); test: qHTS assay to identify small molecule antagonists of the estrogen receptor alpha (ER-alpha) signaling pathway using the BG1 cell line in the presence of 0.1 nM 17-beta-estradiol (AID 1259244); also: nearly all actives have a fitted effect of over 50% in size; also: potency is read from the fitted curve at half-maximal effect
Outline: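 Reporter is a stably transfected luciferase under four estrogen responsive elements in VM7Luc4E2 cells expressing native full-length ER-alpha; inhibition of 0.1 nM (final) 17beta-estradiol-driven signal over 22 h is read by luminescence.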

[5] = qHTS assay to identify small molecule phospholipidosis (PLD) inducers (AID 1259344; active = well fitted curve in the direction sought with a large enough effect; an effect the other way counts as inactive or inconclusive)
Outline: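 After 4 h attachment on collagen I, HepG2 cells were dosed with compound alongside LipidTOX Red, kept 24 h at 37 C, fixed, and imaged for lamellar phospholipid pits.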

[6] = qHTS assay to identify small molecule HDAC inhibitors (AID 1259364); also: potency is read from the fitted curve at half-maximal effect;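 also: wild-type HCT-116 cells with endogenous class I/II HDAC activity; nearly all actives have a fitted effect of over 45% in size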
Outline: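 Quantitative high-throughput format: overnight-seeded HCT-116 cells got compounds for 2 hr at 37C; HDAC-Glo I/II reagent added, 30 min RT, luminescence measured.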

[7] = qHTS assay to identify small molecule HDAC inhibitors - cell viability counter screen (AID 1259365); also: nearly all actives have a fitted effect of over 50% in size; also: potency is read from the fitted curve at half-maximal effect
Outline: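 To flag cytotoxic hits, 1,500 wild-type HCT-116 cells per well, plated the day before, receive test compounds for 2hr at 37 C before CellTiter-Glo reagent and a luminescence read.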

[8] = qHTS assay to identify small molecule agonists of the sonic hedgehog signaling (Shh) pathway - cell viability counter screen (AID 1259366); also: nearly all actives have a fitted effect of over 50% in size; also: potency is read from the fitted curve at half-maximal effect
Outline: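 Fluorescence from CellTiter-Fluor reports live cells in this counter screen. NIH/3T3-derived Gli1-Luc reporter cells receive test compounds for 24hr at 37C; reagent goes in at 23hr.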

[9] = qHTS assay to identify small molecule antagonists of the sonic hedgehog signaling (Shh) pathway - cell viability counter screen (AID 1259367); also: nearly all actives have a fitted effect of over 55% in size; also: potency is read from the fitted curve at half-maximal effect
Outline: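 Conditioned medium drove Shh signaling in 3T3 Gli1-Luc cells exposed to compounds at 37C and 5% CO2. Viability was determined from CellTiter-Fluor fluorescence, with reagent incubated 1 hr after 23 hr of treatment.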

[10] = qHTS assay to identify small molecule agonists of the sonic hedgehog signaling (Shh) pathway (AID 1259368; calls by dose curve; also: nearly all actives have a fitted effect of over 15% in size; also: potency is read from the fitted curve at half-maximal effect)
Outline: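 Quantitative high-throughput format using a Gli1-driven firefly luciferase reporter line derived from NIH/3T3 cells. After a 24 hr compound treatment at 37 C and 5% CO2, luminescence reported Gli1 response element activity.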

[11] = target: Estrogen receptor beta (Homo sapiens) (UniProt Q92731); test: qHTS assay to identify small molecule agonists of the estrogen receptor beta (ER-beta) signaling pathway (AID 1259377; active = well fitted activation curve with a large enough effect in the signal ratio in the repeat runs, not every such curve was filed as active; the % refers to the signal ratio)
Outline: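 Screening used GripTite ER-beta-UAS-bla cells held in 2% charcoal-stripped FBS medium. After overnight (16 hr) compound incubation at 37C, beta-lactamase activity was detected with a FRET substrate by fluorescence.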

[12] = target: Estrogen receptor beta (Homo sapiens) (UniProt Q92731); test: qHTS assay to identify small molecule antagonists of the estrogen receptor beta (ER-beta) signaling pathway (AID 1259378; active = well fitted inhibition curve with a large enough effect in the signal ratio in the repeat runs, not every such curve was filed as active; the % refers to the signal ratio; also: potency is read from the fitted curve at half-maximal effect)
Outline: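 ER-beta-UAS-bla HEK293T (GripTite) cells in 2% charcoal-stripped FBS medium were preincubated 6 hr at 37C, dosed with compound, then stimulated with 1 nM E2 (final) for 16 hr; beta-lactamase reporter read by B/G FRET fluorescence after 2 hr substrate loading.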

[13] = qHTS assay to identify small molecule agonists of the androgen receptor (AR) signaling pathway in the presence of an antagonist - cell viability counter screen (AID 1259379); also: nearly all actives have a fitted effect of over 25% in size; also: potency is read from the fitted curve at half-maximal effect
Outline: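 Nilutamide-containing (3.0uM final) MDA-kb2 cultures, 3,000 cells/well, were treated with compounds across 15 concentrations. After 16 hr at 37C with no CO2, cell viability was determined by CellTiter-Fluor fluorescence in the luciferase assay wells.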

[14] = qHTS assay to identify small molecule agonists of the estrogen receptor beta (ER-beta) signaling pathway - cell viability counter screen (AID 1259380); also: nearly all actives have a fitted effect of over 30% in size; also: potency is read from the fitted curve at half-maximal effect
Outline: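 Steps: plate ER-beta-UAS-bla HEK293T cells, rest 6 hr; add compounds in DMSO; incubate 16 hr at 37C, 5% CO2; add FRET substrate 2 hr; add CellTiter-Glo, wait 30 min at room temperature; read luminescence.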

[15] = target: Androgen receptor (Homo sapiens) (UniProt P10275); test: qHTS assay to identify small molecule agonists of the androgen receptor (AR) signaling pathway in the presence of an antagonist (AID 1259381; calls by dose curve; also: nearly all actives have a fitted effect of over 15% in size)
Outline: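 Reporter-gene luminescence from MDA-kb2 cells exposed 16hr at 37C (0% CO2) to 15-point compound titrations with 3.0uM final nilutamide as AR antagonist.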

[16] = qHTS assay to identify small molecule antagonists of the estrogen receptor beta (ER-beta) signaling pathway - cell viability counter screen (AID 1259382); also: nearly all actives have a fitted effect of over 55% in size; also: potency is read from the fitted curve at half-maximal effect
Outline: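 Viability is scored by CellTiter-Glo luminescence (30 min, room temperature) in ER-beta-UAS-bla HEK293T wells already read for reporter fluorescence. Compound exposure lasts 16 hr at 37C alongside 1nM 17-beta-estradiol in charcoal-stripped serum medium.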

[17] = target: Estrogen receptor (Homo sapiens) (UniProt P03372); test: qHTS assay to identify small molecule agonists of the estrogen receptor alpha (ER-alpha) signaling pathway in the presence of an antagonist (AID 1259383; calls by dose curve; also: nearly all actives have a fitted effect of over 15% in size; also: potency is read from the fitted curve at half-maximal effect; as to activation: top concentration of the series differs between compounds)
Outline: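 Readout was ERE-driven luciferase luminescence in VM7Luc4E2 cells, which express full-length ER-alpha endogenously. Compounds were tested at 15 concentrations for 22hr alongside 10.0nM ICI-182,780 (final concentration).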

[18] = qHTS assay to identify small molecule agonists or antagonists of the thyroid stimulating hormone receptor (TSHR) signaling pathway - wild type cell line counter screen (AID 1259384; calls by dose curve)
Outline: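 Wild-type HEK293 cells were plated 18 h at 37 C/5% CO2, pin-dosed with compound plus Ro20-1724 medium, held 30 min at room temperature, then given cAMP-d2 and anti-cAMP-cryptate; fluorescence was read after 1 h. Fifteen concentrations, triplicate.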

[19] = qHTS assay to identify small molecule antagonists of the sonic hedgehog signaling (Shh) pathway (AID 1259369; calls by dose curve; also: nearly all actives have a fitted effect of over 45% in size; also: potency is read from the fitted curve at half-maximal effect)
Outline: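 Stable Gli1-Luc reporter NIH/3T3 clone; quantitative HTS in stimulated mode with conditioned medium. Luminescence measured after 24hr compound treatment at 37 C.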

[20] = target: Thyrotropin receptor (Homo sapiens) (UniProt P16473); test: qHTS assay to identify small molecule antagonists of the thyroid stimulating hormone receptor (TSHR) signaling pathway (AID 1259385; calls by dose curve; also: nearly all actives have a fitted effect of over 20% in size; also: potency is read from the fitted curve at half-maximal effect)
Outline: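 TSHR-HEK293 cells were plated and held 18 h at 37C/5% CO2, then given compound plus Ro20-1724 and stimulated with TSH at 1.5 ng/mL final. After 30 min at room temperature, cAMP was detected with cAMP-d2/anti-cAMP-cryptate (1 h) by fluorescence.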

Measured: Potency

Chain of Androgen receptor (Homo sapiens) (P10275 whole entry, looked up): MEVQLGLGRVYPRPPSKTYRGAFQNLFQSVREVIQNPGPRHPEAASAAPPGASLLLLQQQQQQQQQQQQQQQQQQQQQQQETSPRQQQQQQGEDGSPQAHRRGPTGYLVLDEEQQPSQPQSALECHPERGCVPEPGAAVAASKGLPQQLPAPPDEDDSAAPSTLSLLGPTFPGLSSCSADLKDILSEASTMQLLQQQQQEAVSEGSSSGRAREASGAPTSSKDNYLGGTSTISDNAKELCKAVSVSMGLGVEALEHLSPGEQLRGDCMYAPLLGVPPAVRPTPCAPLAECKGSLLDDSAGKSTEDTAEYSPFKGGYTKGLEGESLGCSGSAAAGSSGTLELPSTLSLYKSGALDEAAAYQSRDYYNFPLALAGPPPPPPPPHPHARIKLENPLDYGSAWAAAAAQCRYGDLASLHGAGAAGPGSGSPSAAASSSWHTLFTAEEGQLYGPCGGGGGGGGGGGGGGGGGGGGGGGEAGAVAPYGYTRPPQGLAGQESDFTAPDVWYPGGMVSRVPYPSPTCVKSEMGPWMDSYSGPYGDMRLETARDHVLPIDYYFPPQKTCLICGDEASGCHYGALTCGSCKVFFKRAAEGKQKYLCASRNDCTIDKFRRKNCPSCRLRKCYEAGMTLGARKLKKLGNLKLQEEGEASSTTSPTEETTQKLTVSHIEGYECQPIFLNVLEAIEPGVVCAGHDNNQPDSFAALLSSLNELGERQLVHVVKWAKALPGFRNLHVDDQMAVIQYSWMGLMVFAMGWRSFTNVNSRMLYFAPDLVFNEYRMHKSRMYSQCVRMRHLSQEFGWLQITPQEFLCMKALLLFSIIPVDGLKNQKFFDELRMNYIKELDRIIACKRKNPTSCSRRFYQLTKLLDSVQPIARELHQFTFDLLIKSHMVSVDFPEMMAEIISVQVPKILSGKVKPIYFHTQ
Chain of Estrogen receptor (Homo sapiens) (P03372 whole entry, looked up): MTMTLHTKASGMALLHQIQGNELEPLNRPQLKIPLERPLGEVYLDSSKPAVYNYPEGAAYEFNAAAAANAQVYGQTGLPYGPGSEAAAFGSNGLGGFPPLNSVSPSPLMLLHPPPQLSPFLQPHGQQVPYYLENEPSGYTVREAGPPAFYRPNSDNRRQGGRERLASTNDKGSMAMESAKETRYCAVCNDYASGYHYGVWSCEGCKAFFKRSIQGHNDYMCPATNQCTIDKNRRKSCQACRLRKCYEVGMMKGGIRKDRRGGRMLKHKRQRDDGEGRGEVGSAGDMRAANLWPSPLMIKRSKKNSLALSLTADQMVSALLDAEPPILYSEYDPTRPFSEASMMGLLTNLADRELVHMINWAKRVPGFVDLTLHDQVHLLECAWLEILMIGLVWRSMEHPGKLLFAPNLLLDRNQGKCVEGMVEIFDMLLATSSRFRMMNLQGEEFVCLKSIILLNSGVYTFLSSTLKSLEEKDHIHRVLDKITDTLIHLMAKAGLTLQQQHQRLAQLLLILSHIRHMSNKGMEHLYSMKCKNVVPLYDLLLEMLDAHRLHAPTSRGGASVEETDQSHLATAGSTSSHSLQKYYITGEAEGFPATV
Chain of Thyrotropin receptor (Homo sapiens) (P16473 whole entry, looked up): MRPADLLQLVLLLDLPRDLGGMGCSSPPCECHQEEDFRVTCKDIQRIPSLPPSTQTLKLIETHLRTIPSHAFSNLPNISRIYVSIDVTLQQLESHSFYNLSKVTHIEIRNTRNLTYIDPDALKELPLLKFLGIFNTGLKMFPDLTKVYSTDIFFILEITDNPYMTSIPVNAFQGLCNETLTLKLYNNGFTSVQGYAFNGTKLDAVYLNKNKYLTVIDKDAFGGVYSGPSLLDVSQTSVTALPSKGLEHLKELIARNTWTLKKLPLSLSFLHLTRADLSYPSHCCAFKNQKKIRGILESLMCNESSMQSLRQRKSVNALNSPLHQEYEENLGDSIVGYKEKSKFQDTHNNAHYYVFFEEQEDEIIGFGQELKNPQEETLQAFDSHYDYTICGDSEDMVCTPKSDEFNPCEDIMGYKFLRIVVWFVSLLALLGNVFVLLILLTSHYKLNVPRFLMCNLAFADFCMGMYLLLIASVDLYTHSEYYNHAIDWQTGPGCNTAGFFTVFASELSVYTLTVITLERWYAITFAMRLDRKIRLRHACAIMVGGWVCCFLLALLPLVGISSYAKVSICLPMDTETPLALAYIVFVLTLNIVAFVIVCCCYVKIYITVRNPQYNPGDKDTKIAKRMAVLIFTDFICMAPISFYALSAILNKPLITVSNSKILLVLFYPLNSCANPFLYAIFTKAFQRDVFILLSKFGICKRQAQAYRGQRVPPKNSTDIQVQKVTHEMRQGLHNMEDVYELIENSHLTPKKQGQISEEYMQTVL
Chain of Estrogen receptor beta (Homo sapiens) (Q92731 whole entry, looked up): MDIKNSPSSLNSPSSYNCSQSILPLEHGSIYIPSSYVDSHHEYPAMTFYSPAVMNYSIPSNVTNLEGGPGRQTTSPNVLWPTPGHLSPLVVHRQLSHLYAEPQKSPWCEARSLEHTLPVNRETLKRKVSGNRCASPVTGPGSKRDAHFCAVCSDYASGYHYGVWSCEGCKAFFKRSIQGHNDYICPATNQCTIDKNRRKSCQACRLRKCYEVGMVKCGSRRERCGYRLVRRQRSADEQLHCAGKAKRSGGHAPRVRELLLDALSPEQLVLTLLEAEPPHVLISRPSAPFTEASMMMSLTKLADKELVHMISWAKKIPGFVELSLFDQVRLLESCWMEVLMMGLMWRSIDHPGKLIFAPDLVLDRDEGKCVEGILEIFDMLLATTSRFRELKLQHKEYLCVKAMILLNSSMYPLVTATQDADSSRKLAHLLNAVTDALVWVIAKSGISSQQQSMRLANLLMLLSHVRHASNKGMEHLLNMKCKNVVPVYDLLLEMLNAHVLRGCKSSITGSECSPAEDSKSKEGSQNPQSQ

CC(C)C(C)(C)C(C)(C)C(C)(C)S
inactive: [1] | [2] | [3] | [4] | [5] | [6] | [7] | [8] | [9] | [10] | [11] | [12] | [13] | [14] | [15] | [16] | [17] | [18]

O=S1(=O)CC(Cl)(Cl)C(Cl)(Cl)C1
inactive: [6] | [10] | [11] | [15] | [18]
active: [1] 21.7 µM | [2] 21.7 µM | [3] 5.45 µM | [4] 21.7 µM | [7] 48.6 µM | [8] 1.37 µM | [9] 2.17 µM | [19] 0.344 µM | [12] 4.86 µM | [13] 21.7 µM | [14] 9.69 µM | [16] 9.69 µM | [20] 48.6 µM

Cc1cc(CCN2CCN(c3nsc4ccccc34)CC2)cc2c1NC(=O)CC2(C)C
active: [1] 34.4 µM | [2] 27.3 µM | [3] 8.63 µM | [4] 13.7 µM | [8] 21.7 µM | [9] 19.3 µM | [19] 1.37 µM | [13] 30.6 µM | [14] 21.7 µM | [16] 19.3 µM
inactive: [7] | [10] | [15] | [17] | [18]

CCOC(=O)c1nc(C(Cl)(Cl)Cl)n(-c2ccc(Cl)cc2Cl)n1
active: [3] 61.1 µM | [9] 61.1 µM | [12] 54.5 µM | [14] 54.5 µM | [16] 61.1 µM
inactive: [1] | [2] | [4] | [6] | [7] | [8] | [10] | [15] | [18] | [20]

O=C(Oc1ccccc1)c1ccccc1C(=O)Oc1ccccc1
active: [3] 54.5 µM | [12] 48.6 µM
inactive: [1] | [2] | [4] | [6] | [7] | [9] | [10] | [15] | [16] | [17]

CCC(C)Nc1ccc(NC(C)CC)cc1 (configuration not stated)
inactive: [6] | [10] | [15] | [17]
active: [1] 9.88 µM | [2] 24.8 µM | [3] 1.57 µM | [4] 2.48 µM | [8] 11.1 µM | [9] 19.7 µM | [19] 3.93 µM | [13] 24.8 µM | [14] 3.93 µM | [16] 5.55 µM

COc1ccc(C(=O)/C(Br)=C\C(=O)O)cc1
inactive: [1] | [2] | [4] | [5] | [6] | [7] | [14] | [15] | [16] | [17] | [18]
active: [3] 48.6 µM | [10] 17.2 µM | [19] 3.86 µM

C[C@@H](NCCCc1cccc(C(F)(F)F)c1)c1cccc2ccccc12
active: [2] 23.7 µM | [3] 18.8 µM | [19] 18.8 µM | [12] 10.6 µM | [13] 29.8 µM | [14] 21.1 µM | [16] 18.8 µM
inactive: [1] | [5] | [6] | [7] | [10] | [11] | [15] | [17] | [18]

NNC(=O)c1cccc(C(=O)NN)c1
inactive: [1] | [2] | [3] | [4] | [6] | [7] | [8] | [9] | [10] | [19] | [15] | [16] | [17]

OCc1c[nH]c2ccccc12
inactive: [1] | [2] | [5] | [6] | [7] | [8] | [10] | [15] | [16] | [17] | [18] | [20]
active: [3] 17.2 µM | [19] 30.6 µM

Nc1ccc(N)c2ccccc12
active: [1] 19.3 µM | [2] 61.1 µM | [3] 19.3 µM | [4] 12.2 µM | [8] 61.1 µM | [9] 61.1 µM | [19] 12.2 µM | [13] 61.1 µM | [14] 24.3 µM | [16] 27.3 µM
inactive: [6] | [10] | [15] | [17]

CCCCCCOC(=O)c1ccc(O)cc1
active: [6] 24.4 µM and 27.3 µM | [14] 48.6 µM | [17] 27.3 µM
inactive: [1] | [2] | [3] | [4] | [7] | [11] | [15] | [16] | [18] | [20]

Cc1cc(C2CCCCC2)n(O)c(=O)c1
active: [1] 11.9 µM | [4] 6.68 µM | [9] 15 µM | [19] 1.19 µM
inactive: [2] | [5] | [6] | [7] | [10] | [14] | [16] | [17] | [18] | [20]

CCCCCCCCOc1ccccc1C(=O)Nc1ccc(C(=O)OCC[N+](C)(CC)CC)cc1
active: [14] 23.7 µM | [16] 23.7 µM
inactive: [1] | [2] | [4] | [5] | [6] | [7] | [8] | [10] | [19] | [13] | [17] | [18] | [20]

CCCCN(CCCC)c1ccc(C(=O)c2ccccc2C(=O)O)c(O)c1
inactive: [1] | [2] | [3] | [6] | [8] | [10] | [19] | [13] | [15] | [18] | [20]
active: [14] 15.5 µM
